Results as given in the supplement of paper PMC6555819.

Each sequence was assayed on VDR:RXRa (NR concentration 270 nM, RXRa partner concentration 90 nM) (assay: PBM binding z-score (relative to random genomic background probes); higher = stronger binding; sequences stand for … in GC…GCGATTGACAGCGTAGAATGAAGG).
Experimental: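 Protein-binding microarray (Agilent 4x180K custom design, double-stranded 60-nt probes: 5' GC cap, 34-nt variable region, 24-nt constant primer region; full probe sequence given). Purified or IVT nuclear receptor:RXRα heterodimers (3:1 NR:RXRα, mostly 270:90 nM) or homodimers were incubated for 1 h in PBS with 2% milk and no ligand, then detected with Alexa488 antibodies. Fluorescence from o1-orientation probes (~5 replicates averaged) was converted to z-scores against 500 random hg19 background probes. Variable regions are seed direct-repeat (DR0–DR5) sites, all their single-nucleotide variants and half-site ablations.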
For CTCGAAAGGTCGGTTGAGGTCAGTATACGGATAA, the PBM binding z-score was 6.09. CTATGTAGGTTAAGGGGGTCGTTCAGTTTGAAAG gave a PBM binding z-score of 6.43. TAGCCTAGGTCATGCGGGCCAGTATAGTGTCGGC was tested, and the PBM binding z-score was 2.89. In the case of ATATGTAGGTTAGGGTCATACAGAAAGTAGGGAA, the PBM binding z-score is reported as 4.24. CCGACTGGGCCATTCAGAGGTCATTGATCATATG gave a PBM binding z-score of 3.7. TCGAGTAGGTTACGGGGGAATTCAGGGATGAAGA gave a PBM binding z-score of 1.25. Sequence CGTCCAAGGTCATAAGAGGTCAGTGAAGACAGAT has a PBM binding z-score of 6.96. ATATGTAGGTTAGGGTCATTCCGAAAGTAGGGAA was tested, and the PBM binding z-score was 4.54. For CTATGTAGGTTTAGGGGGTCATTCAGTTTGAAAG, the PBM binding z-score was 6.29. For CAAACTAGGTCAAGAGGTCAAAGGCCGCTTCCCG, the PBM binding z-score was 5.83. For CTCGAAAGGTCAGTTGAGGTGAGTATACGGATAA, the PBM binding z-score was 4.7. Work on CTATGTAGGTTAAGGGGGTCATCCAGTTTGAAAG yielded a PBM binding z-score of 7.32. CCTAGTTGGTCAAGGTCCCACACGCTATAGGTAC was tested, and the PBM binding z-score was 0.398. In the case of TGTCAAAGCTCAAAGGTAACGTAAGTATCCACAC, the PBM binding z-score is reported as 0.171. ATATGGAGGTTAAGGGTCATTCAGGTTGGTTCGC was tested, and the PBM binding z-score was 6.32. Work on CTATGTAGGTTAAGGGGGTCCTTCAGTTTGAAAG yielded a PBM binding z-score of 3.98. In the case of TAGCCTAGGTCATTGTGCCAGTATAGTACGCATC, the PBM binding z-score is reported as 2.33. Sequence CCGTACGGGTCAAGGTTATAGCACGGGTGGTACG has a PBM binding z-score of 3.43. With GCTGCTAGGTCAACTGATGGTGAGCTAAAGCTCG the PBM binding z-score was 1.13. Work on CTATGAAGGTTAAGGGGGTCATTCAGTTTGAAAG yielded a PBM binding z-score of 7.95. For ATATGTAGCTTAAGGGTCATTCAGGTTGGTTCGC, the PBM binding z-score was 5.26. In the case of CGAACTAAGTCAAAGGACAGTGAAAGGCGACGTA, the PBM binding z-score is reported as -0.259. CGAACTAGGTCAAAGGACAGTTAAAGGCGACGTA was tested, and the PBM binding z-score was 1.52. CGTCCAAGGTCAATGCTAGCTCAGTGAAAGCATT gave a PBM binding z-score of 3.63. ATCTCTAGGTTAAAGTTCAGTGAATCCCGAGGAT gave a PBM binding z-score of 2.76. For CCGAGTAGGTTACGAGGGGGCATTCTGTGCGAAT, the PBM binding z-score was 4.89. CTATGTAGGTTAAGTGGGTCATTCAGTTTGAAAG was tested, and the PBM binding z-score was 4.99. With TCTAGTTGGTCGCGGAGGTCACACACGACGGGTA the PBM binding z-score was 4.55. TCGAATAGGTTACGGGGGCATTCAGGGATGAAGA showed a PBM binding z-score of 4.6. With CGAACTAGGTCAAAGAACAGTGAAAGGCGACGTA the PBM binding z-score was 0.943. Sequence CGAACTAGGTCAAAGGACAGTGACAGGCGACGTA has a PBM binding z-score of 1.47. Sequence CCTAGTTGGTCAAGGTCACGCACGCTATAGGTAC has a PBM binding z-score of 4.45. Work on ATATGTAGGTTAGGGTCATTGAGAAAGTAGGGAA yielded a PBM binding z-score of 4.27. CGAACTAGGTCACCAGGACAGTGCAGAGGTTGGA gave a PBM binding z-score of 2.28. GATACAGGGTCAAGGCCAGAGTACGCGTATTGAT gave a PBM binding z-score of 4.28. TAGCCTAGGTCATAGGGCCAGTATAGTACGCATC showed a PBM binding z-score of 1.96. Work on CGTCGGAGGACAACAGGAGGTCAGAGCTGCCAGA yielded a PBM binding z-score of 2.05. In the case of CCTTACGGGTCCCTGACAGGTTATAGCATTTGGA, the PBM binding z-score is reported as -0.165. CTCGAAAGGGCGTGCTCAGGTGAGTATACCAAAC gave a PBM binding z-score of -0.0475. For CGAACTGGGTCAAAGGACAGTGAAAGGCGACGTA, the PBM binding z-score was 1.39.
